Assay results reported in PubChem BioAssay (NCATS).
Records with an inconclusive call do not appear. Calls of active or inactive are those of the source. Calls follow the shape of the dose curve; as a rule, active = well fitted inhibition curve with a large enough effect; inconclusive = small, poorly fitted or top-dose-only effect; inactive = flat fitted curve, though single readings scatter.

Legend:
[1] = Drug repurposing screens with cells derived from glioblastoma tumor samples (AID 1345199); conditions: GBM patient neurospheres viability, ATP luminescence, 48 h; also: nearly all actives have a fitted effect of over 40% in size
Method in brief: (§1)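 Primary testing used CD133+ neurospheres from four GBM patients, seven concentrations, 48 h exposure and ATP-based viability; confirmation added three slower-growing patient lines.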

astro = control astrocytes; experiment: as above; conditions: viability, ATP luminescence, 48 h; series mostly up to 45.9 µM
Method in brief: as §1

[2] = at 45.9 µM (top of the series), tumour line B
[3] = at 45.9 µM (top of the series), tumour line D
[4] = at 46 µM (top of the series), tumour line A
[5] = at 46.1 µM (top of the series), tumour line C
% is scaled to controls: 0 for no effect and ±100 for the full control effect.

O=C(Cc1cccs1)N[C@@H]1C(=O)N2C(C(=O)[O-])=C(C[n+]3ccccc3)CS[C@H]12
inactive: activity, negative = cell killing [1, 2] -13.3% | activity, negative = cell killing [1, 3] 8.29% | activity, negative = cell killing [1, 4] -29.7% | activity, negative = cell killing [1, 5] -10.2% | Potency (astro)

CC(=O)N[C@@H]1C(O[C@H]2O[C@H](C(=O)O)C(O)[C@H](O)[C@H]2O)[C@H](O)[C@@H](CO)O[C@H]1O[C@@H]1C(C(=O)O)O[C@@H](O[C@H]2[C@H](O)[C@@H](CO)OC(O)[C@@H]2NC(C)=O)[C@H](O)[C@H]1O (stereo not given in full)
inactive: activity, negative = cell killing [1, 2] -6.99% | activity, negative = cell killing [1, 3] -9.84% | activity, negative = cell killing [1, 4] -10.4% | activity, negative = cell killing [1, 5] -7.36% | Potency (astro)

COC(=O)[C@@H](N)CS
inactive: activity, negative = cell killing [1, 2] 4.89% | activity, negative = cell killing [1, 3] -8.33% | activity, negative = cell killing [1, 4] -26.1% | activity, negative = cell killing [1, 5] 4.09% | Potency (astro)

O=C1[O][Bi][O]c2ccccc21
inactive: activity, negative = cell killing [1, 2] -16% | activity, negative = cell killing [1, 3] -27.4% | activity, negative = cell killing [1, 4] -26.1% | activity, negative = cell killing [1, 5] -6.82% | Potency (astro)

NC[C@H]1O[C@H](O[C@H]2[C@H](O)[C@@H](O[C@H]3O[C@H](CO)[C@@H](O)[C@H](N)[C@H]3O)[C@H](N)C[C@@H]2N)[C@H](N)C[C@@H]1O
inactive: activity, negative = cell killing ([1]; at 20 µM (top of the series), tumour line C) 1.26% | activity, negative = cell killing ([1]; at 21.2 µM (top of the series), tumour line B) -9.72% | activity, negative = cell killing ([1]; at 21.2 µM (top of the series), tumour line D) -3.61% | activity, negative = cell killing ([1]; at 21.3 µM (top of the series), tumour line A) -18.4% | Potency (astro)

CCCc1ccc(C(=O)O)cc1
inactive: activity, negative = cell killing [1, 2] -12.5% | activity, negative = cell killing [1, 3] -19.9% | activity, negative = cell killing [1, 4] -22.4% | activity, negative = cell killing [1, 5] 3.37% | Potency (astro)

CCC(C)[C@@H](N)C(=O)O (stereo not given in full)
inactive: activity, negative = cell killing [1, 2] -9.25% | activity, negative = cell killing [1, 3] -6.09% | activity, negative = cell killing [1, 4] -16.7% | activity, negative = cell killing [1, 5] 10.2% | Potency (astro)

N[C@H](CC(=O)O)C(=O)O
inactive: activity, negative = cell killing [1, 2] 13.2% | activity, negative = cell killing [1, 3] 11.3% | activity, negative = cell killing [1, 4] 11.8% | activity, negative = cell killing [1, 5] -1.3% | Potency (astro)

CC(=O)[O][Al][O]C(C)=O
inactive: activity, negative = cell killing [1, 2] -5.15% | activity, negative = cell killing [1, 3] -14.6% | activity, negative = cell killing [1, 4] -26.4% | activity, negative = cell killing [1, 5] -11.8% | Potency (astro)

CC(C)[C@@H]1CC[C@@H](C)C[C@H]1OC(=O)c1ccccc1O
inactive: activity, negative = cell killing [1, 2] -16.3% | activity, negative = cell killing [1, 3] -12.7% | activity, negative = cell killing [1, 4] -21.2% | activity, negative = cell killing [1, 5] -34.9% | Potency (astro)

NC[C@@H]1CC[C@@H](N)[C@@H](O[C@H]2[C@H](O)[C@@H](O[C@H]3O[C@H](CO)[C@@H](O)[C@H](N)[C@H]3O)[C@H](N)C[C@@H]2N)O1
inactive: activity, negative = cell killing [1, 2] 0.351% | activity, negative = cell killing [1, 3] 3.76% | activity, negative = cell killing [1, 4] -27.2% | activity, negative = cell killing [1, 5] -13% | Potency (astro)

CC(=O)NCCCS(=O)(=O)O
inactive: activity, negative = cell killing [1, 2] -1.38% | activity, negative = cell killing [1, 3] -1.99% | activity, negative = cell killing [1, 4] -10.5% | activity, negative = cell killing [1, 5] -6.16% | Potency (astro)

NCC[C@H](O)C(=O)N[C@@H]1C[C@H](N)[C@@H](O[C@H]2O[C@H](CN)CC[C@H]2N)[C@H](O)[C@H]1O[C@H]1O[C@H](CO)[C@@H](O)[C@H](N)[C@H]1O
inactive: activity, negative = cell killing [1, 2] -11.6% | activity, negative = cell killing [1, 3] -8.34% | activity, negative = cell killing [1, 4] -19.6% | activity, negative = cell killing [1, 5] -19.9% | Potency (astro)

C[C@]12CC[C@@H]3c4ccc(O)cc4CC[C@H]3[C@@H]1CC[C@@H]2OP(=O)(O)O
inactive: activity, negative = cell killing [1, 2] -7.23% | activity, negative = cell killing [1, 3] -13% | activity, negative = cell killing [1, 4] -23.9% | activity, negative = cell killing [1, 5] 22.6% | Potency (astro)

O=C(O)CN(CC(=O)O)CC1=CC2C(=CC1=O)Oc1cc(O)c(CN(CC(=O)O)CC(=O)O)cc1C21OC(=O)c2ccccc21 (stereo not given)
inactive: activity, negative = cell killing [1, 2] -10.9% | activity, negative = cell killing [1, 3] -10.1% | activity, negative = cell killing [1, 4] -21.2% | activity, negative = cell killing [1, 5] -24.7% | Potency (astro)

CO/N=C(\C(=O)N[C@@H]1C(=O)N2C(C(=O)O)=C(CSc3nc(C)c(CC(=O)O)s3)CS[C@H]12)c1csc(N)n1
inactive: activity, negative = cell killing [1, 2] -4.93% | activity, negative = cell killing [1, 3] 3.79% | activity, negative = cell killing [1, 4] -22% | activity, negative = cell killing [1, 5] -20.8% | Potency (astro)

CC/C(=C(/CC)c1ccc(OP(=O)(O)O)cc1)c1ccc(OP(=O)(O)O)cc1
inactive: activity, negative = cell killing [1, 2] -16% | activity, negative = cell killing [1, 3] -11.4% | activity, negative = cell killing [1, 4] -22.6% | activity, negative = cell killing [1, 5] -17.3% | Potency (astro)

CO/N=C(\C(=O)N[C@@H]1C(=O)N2C(C(=O)O)=C(C[N+]3(C)CCCC3)CS[C@H]12)c1csc(N)n1
inactive: activity, negative = cell killing [1, 2] -2.14% | activity, negative = cell killing [1, 3] 5.4% | activity, negative = cell killing [1, 4] -4.98% | activity, negative = cell killing [1, 5] -21.1% | Potency (astro)

CO/N=C(\C(=O)N[C@@H]1C(=O)N2C(C(=O)O)=CCS[C@H]12)c1csc(N)n1
inactive: activity, negative = cell killing [1, 2] -10.9% | activity, negative = cell killing [1, 3] -17.7% | activity, negative = cell killing [1, 4] -10.3% | activity, negative = cell killing [1, 5] -14% | Potency (astro)

CC(=O)OCC(=O)[C@@]1(O)CC[C@H]2[C@@H]3CCC4=CC(=O)CC[C@]4(C)C3=CC[C@@]21C
inactive: activity, negative = cell killing [1, 2] -7.95% | activity, negative = cell killing [1, 3] 3.12% | activity, negative = cell killing [1, 4] -15.3% | activity, negative = cell killing [1, 5] -8.95% | Potency (astro)

CN1c2c(nc(N)[nH]c2=O)NCC1CNc1ccc(C(=O)NC(CCC(=O)O)C(=O)O)cc1 (stereo not given)
inactive: activity, negative = cell killing [1, 2] -12% | activity, negative = cell killing [1, 3] -5.57% | activity, negative = cell killing [1, 4] -17.5% | activity, negative = cell killing [1, 5] -2.53% | Potency (astro)
